Results on 40 compounds are retold here after PubChem BioAssay (EPA / NIEHS).

SMILES strings stand for the structures. Active and inactive are the calls of the source. Rule for the calls: active = hit-call score of the fitted dose curve at least 0.9, where 1 is the maximum; inactive = score below 0.9.

This test is described as follows: ATG_M_61_CIS: Attagene CIS-FACTORIAL HepG2 Assay for M61 Transcription Factor (Internal Marker) (AID 2282937). Particulars: HepG2 Attagene CIS-FACTORIAL M61 internal marker reporter; actives raise or lower the signal. On the procedure:
ATG_CIS is a cell-based, multiplexed-readout assay that uses HepG2, a human liver cell line, with measurements taken at 24 hours after chemical dosing in a 24-well plate.ATG_M_61_CIS is one of 52 assay component(s) measured or calculated from the ATG_CIS assay. It is designed to make measurements of mRNA induction, a form of inducible reporter, as detected with fluorescence intensity signals by Reverse transcription polymerase chain reaction (RT-PCR) and Capillary electrophoresis technology.Data from the assay component ATG_M_61_CIS was analyzed into 1 assay endpoint. This assay endpoint, ATG_M_61_CIS, was analyzed with bidirectional fitting relative to DMSO as the negative control and baseline of activity. Using a type of inducible reporter, measures of mRNA for gain or loss-of-signal activity can be used to understand the background control at the transcription factor-level as they relate to the gene . Furthermore, this assay endpoint can be referred to as a secondary readout, because this assay has produced multiple assay endpoints where this one serves a background control function. To generalize the intended target to other relatable targets, this assay endpoint is annotated to the background measurement intended target family, where the subfamily is internal marker.
Human liver HepG2 cells are transiently transfected with multiple reporter transcription units (MRTUs) in 6-well plates using FuGene 6 reagent (Roche; 3 ml FuGene/1 mg DNA). The MRTU constructs are regulated by a cis-regulating element (promoter). […] A major difference between the CIS and TRANS system is that in CIS activities of endogenous TFs are measured, whereas the TRANS assay evaluates changes in activities of exogenous, chimeric NR-Gal4 proteins. […] At the end of 24 hour incubation, total RNA was isolated using TriZol reagent (Invitrogen). The isolated RNA is then reverse-transcribed using oligo(dT) primer and Mo-MLV reverse transcriptase (Invitrogen) with DNAse I (Ambion) treatment for 30 min. The one-tenth of the produced cDNA was amplified by PCR using Taq DNA polymerase (Invitrogen) and two reporter sequence-specific primers. The PCR products were fluorescently labeled by primer extension with 6-arboxyfluorescein (6-FAM) 5'-labeled reporter sequence-specific primer (2 min at 95 C, 20 s at 68 C and 10 min at 72 C) and these products were digested with 5U of HpaI (New England Biolabs) for 2h at 37 C. The fragments were purified using Qiaquick PCR columns (Qiagen), analyzed on an ABI 3130xL genetic analyzer (Applied Biosystems) with peak positions identified by using a set of X-rhodamine (ROX)-labeled MapMarker1000 molecular weight standards (BioVentures). The raw capillary electrophoresis data was processed using Attagraph software (Attagene).
Take `CC1(C)CCC(=Cc2ccc(Cl)cc2)C1(O)Cn1cncn1` (stereo not given): the compound was classed as inactive.

Regarding `CS(=O)(=O)c1cc(C(F)(F)F)ccc1C(=O)c1cnoc1C1CC1`, the compound was classed as inactive.

With `COC(=O)N(C(=O)N1CO[C@@]2(C(=O)OC)Cc3cc(Cl)ccc3C2=N1)c1ccc(OC(F)(F)F)cc1`, the result was inactive.

Regarding `O=c1n(Cl)c(=O)n(Cl)c(=O)n1Cl`, the result was inactive.

As to `Nc1cnn(-c2ccccc2)c(=O)c1Cl`, the outcome was inactive.

As for `COC(=O)NS(=O)(=O)c1ccc(N)cc1`, the outcome was inactive.

Take `COCC(C)N(C(=O)CCl)c1c(C)csc1C` (stereo not given): the compound was classed as inactive.

Turning to `CCN(CC)C(=O)C(C)Oc1cccc2ccccc12` (stereo not given), the result was inactive.

As to `CC(C)Oc1cccc(NC(=O)c2ccccc2C(F)(F)F)c1`, the call was inactive.

Take `CCN(CC)c1nc(C)cc(OP(=S)(OC)OC)n1`: the outcome was inactive.

Consider `CC(C)NC(=O)N1CC(=O)N(c2cc(Cl)cc(Cl)c2)C1=O`, for which the call was inactive.

Turning to `COC(=O)NC(=S)Nc1ccccc1NC(=S)NC(=O)OC`, the compound was called inactive.

Take `Nc1c(Cl)c(F)nc(OCC(=O)O)c1Cl`: the result was inactive.

For `COCC(=O)N(c1c(C)cccc1C)C(C)C(=O)OC` (stereo not given), the compound was called inactive.

For the compound `CCOc1nc(F)cc2nc(S(=O)(=O)Nc3c(Cl)cccc3Cl)nn12`, the compound was called inactive.

With `CC(C)Nc1nc(Cl)nc(NC(C)C)n1`, the compound was classed as inactive.

Turning to `CCCCC(C#N)(Cn1cncn1)c1ccc(Cl)cc1` (stereo not given), the compound was called inactive.

`CC1(C)C(C(=O)OC(C#N)c2cccc(Oc3ccccc3)c2)C1(C)C` (stereo not given): the compound was classed as inactive.

Regarding `CC1(C)C(C=C(Cl)Cl)C1C(=O)OC(C#N)c1cccc(Oc2ccccc2)c1` (stereo not given), the call was inactive.

Turning to `CCOP(=O)(OCC)Oc1nc(Cl)c(Cl)cc1Cl`, the result was inactive.

Turning to `CC(C)C1(C)N=C(c2ncccc2C(=O)O)NC1=O` (stereo not given), the call was inactive.

With `CCNP(=S)(OC)O/C(C)=C/C(=O)OC(C)C` (stereo not given), the compound was classed as inactive.

As to `CC(C)N1C(=O)c2ccccc2NS1(=O)=O`, the result was inactive.

For `O=C(Nc1ccccc1-c1ccc(Cl)cc1)c1cccnc1Cl`, the call was inactive.

`COc1ccc(-c2ccccc2)cc1NNC(=O)OC(C)C`: the outcome was inactive.

As to `CCCC(=NOCC)C1=C(O)CC(CC(C)SCC)CC1=O` (stereo not given), the compound was classed as inactive.

With `Cn1c(-c2ccccc2)cc(-c2ccccc2)[n+]1C`, the outcome was inactive.

Turning to `CNC(=O)Oc1cccc2ccccc12`, the call was inactive.

Consider `N#Cc1c[nH]cc1-c1cccc2c1OC(F)(F)O2`, for which the call was inactive.

On to `Cc1ccc(N=CN(C)C=Nc2ccc(C)cc2C)c(C)c1`, for which the outcome was inactive.

On to `Clc1nc(Cl)nc(Nc2ccccc2Cl)n1`, for which the call was inactive.

On to `OC(c1ccc(Cl)cc1)(c1ccc(Cl)cc1)C(Cl)(Cl)Cl`, for which the compound was classed as inactive.

Regarding `CCOC(=O)C(C)OC(=O)c1cc(Oc2ccc(C(F)(F)F)cc2Cl)ccc1[N+](=O)[O-]` (stereo not given), the compound was classed as inactive.

Turning to `CCC(C)n1c(=O)[nH]c(C)c(Br)c1=O` (stereo not given), the compound was classed as inactive.

For the compound `CC1(C)CON(Cc2ccccc2Cl)C1=O`, the result was inactive.

Consider `CSC(=O)c1c(C(F)F)nc(C(F)(F)F)c(C(=O)SC)c1CC(C)C`, for which the outcome was inactive.

`COc1cc(Cl)c(OC)cc1Cl`: the call was inactive.

With `Nc1c(Cl)c(Cl)nc(C(=O)O)c1Cl`, the outcome was inactive.

For `COP(=O)(OC)O/C(C)=C/C(=O)N(C)C`, the compound was classed as inactive.

Regarding `CCCN(CC)CC1COC2(CCC(C(C)(C)C)CC2)O1` (stereo not given), the compound was classed as inactive.
